The results in this text go back to PubChem BioAssay (NCI).

“And” between values parts separate entries of the source, which are not always exact repeats. Identical values can stand only once. About 83,000 compounds went through this panel and 20% of them were active in at least one assay; those are over-represented in the sample as a whole.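 Results are percent growth after 48 hours of single-concentration exposure. 100 means growth as in untreated cells, lower positive values show inhibition; negative values down to -100 show cell death.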 The source made the active and inactive calls. How the source made its calls: active means growth percent below 10; inactive means the rest.

Test systems include HCT-15 colon; HT29 colon; SNB-75 CNS; SNB-19 CNS; U251 CNS; PC-3 prostate; SK-MEL-5 melanoma; UACC-62 melanoma; LOX IMVI melanoma; SK-MEL-28 melanoma; SK-MEL-2 melanoma; EKVX NSCLC; SN12C renal; UO-31 renal; TK-10 renal; ACHN renal; CAKI-1 renal; A498 renal; HL-60(TB) leukemia; CCRF-CEM leukemia.
What all share (experiment): NCI-60 one-dose screen, 48 h (100 = growth as untreated, 0 = no growth, -100 = all killed)
Common to all, as to settings: 10 µM unless noted

In the case of `C[C@]12C[C@H](c3ccoc3)OC(=O)[C@H]1CC[C@@]1(C)[C@@H]2[C@H]2C=C[C@]1(O)C(=O)O2`, the growth in the test on HCT-15 colon was 101% (inactive); in the test with HT29 colon, 82.3% (inactive); with SNB-75 CNS, 78.3% (inactive); with SNB-19 CNS it was 102% (inactive); with U251 CNS, 97.8% (inactive); in the test on PC-3 prostate, 74.8% (inactive). Besides, the growth was 106% (inactive) in the test on SK-MEL-5 melanoma; 92.5% (inactive) with UACC-62 melanoma; 106% (inactive) in the test with LOX IMVI melanoma; 109% (inactive) with SK-MEL-28 melanoma; 94.9% (inactive) in the test with SK-MEL-2 melanoma; 95.4% (inactive) in the test with EKVX NSCLC. The growth in the test with SN12C renal was 97.6% (inactive); in the test on UO-31 renal, 88% (inactive); with TK-10 renal it was 88.6% (inactive); with ACHN renal it was 108% (inactive); in the test on CAKI-1 renal it was 81.9% (inactive); in the test on A498 renal it was 105% (inactive). Further, the growth in the test with HL-60(TB) leukemia was 73.5% (inactive); in the test with CCRF-CEM leukemia, 96% (inactive).
Turning to `O=C(CCCN1CCC2(CC1)C(=O)NCN2c1ccccc1)c1ccc(F)cc1`, the growth was 100% (inactive) and 78.4% (inactive) with HCT-15 colon; 60.8% (inactive) and 21.9% (inactive) in the test with HT29 colon; 109% (inactive) and 105% (inactive) with SNB-75 CNS; 98.1% (inactive) and 66.6% (inactive) in the test with SNB-19 CNS; 98.6% (inactive) and 78.7% (inactive) in the test with U251 CNS; 106% (inactive) and 77.6% (inactive) in the test on PC-3 prostate. For the same molecule, the growth in the test on SK-MEL-5 melanoma is 56.9% (inactive) and -23.1% (active); in the test with UACC-62 melanoma, 102% (inactive) and 65% (inactive); in the test on LOX IMVI melanoma, 103% (inactive) and 67.8% (inactive); in the test with SK-MEL-28 melanoma, 114% (inactive) and 120% (inactive); with SK-MEL-2 melanoma it was 106% (inactive) and 78.5% (inactive); with EKVX NSCLC, 57.6% (inactive) and 80.6% (inactive). For the same molecule, the growth in the test with SN12C renal was 99.6% (inactive) and 84.2% (inactive); in the test with UO-31 renal it was 77.1% (inactive) and 66% (inactive); with TK-10 renal it was 115% (inactive) and 99.1% (inactive); in the test with ACHN renal it was 20.3% (inactive); with CAKI-1 renal, 91.6% (inactive) and 15.5% (inactive); with HL-60(TB) leukemia it was 100% (inactive) and 114% (inactive).
Take `O=c1c2ccccc2nc(-c2ccccc2Cl)n1-c1nnc(C(F)(F)F)s1`: the growth was 21.1% (inactive) with HCT-15 colon; 30.3% (inactive) with HT29 colon; 53.9% (inactive) in the test with SNB-75 CNS; 33.2% (inactive) with SNB-19 CNS; 16.6% (inactive) with U251 CNS; 20% (inactive) in the test with PC-3 prostate. Further, the growth is 9.47% (active) in the test on SK-MEL-5 melanoma; 10.3% (inactive) in the test with UACC-62 melanoma; 31.3% (inactive) in the test on LOX IMVI melanoma; 30.2% (inactive) in the test on SK-MEL-28 melanoma; 21.9% (inactive) with SN12C renal; 19.4% (inactive) in the test with UO-31 renal. For the same molecule, the growth was 42% (inactive) in the test on TK-10 renal; 51.8% (inactive) in the test with ACHN renal; 3.51% (active) in the test with CAKI-1 renal; -7.82% (active) with A498 renal; 1.24% (active) with HL-60(TB) leukemia; 7.41% (active) in the test with CCRF-CEM leukemia.
With `CCCC[C@H]1C(=O)O[C@H](C)[C@H](NC(=O)c2cccc(NC=O)c2O)C(=O)O[C@@H](C)[C@@H]1OC(=O)CC(C)C`, the growth in the test with HCT-15 colon is 39.9% (inactive); with HT29 colon, 49.5% (inactive); in the test with SNB-75 CNS, 56.8% (inactive); in the test with SNB-19 CNS, 44.4% (inactive); with U251 CNS it was 42.9% (inactive); in the test on PC-3 prostate, 32.9% (inactive). Further, the growth in the test on SK-MEL-5 melanoma was -5.18% (active); in the test on UACC-62 melanoma it was 34% (inactive); with LOX IMVI melanoma, 32.9% (inactive); in the test on SK-MEL-28 melanoma, 83.9% (inactive); in the test on SK-MEL-2 melanoma it was 93.4% (inactive); in the test with EKVX NSCLC it was 57.7% (inactive). In addition, the growth in the test on SN12C renal is 59.6% (inactive); in the test on UO-31 renal, 57.3% (inactive); in the test with TK-10 renal, 49.8% (inactive); in the test with ACHN renal, 56.6% (inactive); in the test with CAKI-1 renal it was 34.5% (inactive); in the test on HL-60(TB) leukemia it was 37% (inactive). The growth in the test on CCRF-CEM leukemia is 28.7% (inactive).
Take `COc1ccc2c(c1)C1(C)CCN(C)CC(C1)C2O` (configuration not stated): the growth with HCT-15 colon is 97.6% (inactive); in the test on HT29 colon, 98.5% (inactive); with SNB-75 CNS, 84.2% (inactive); in the test with SNB-19 CNS, 103% (inactive); in the test on U251 CNS, 99.3% (inactive); with PC-3 prostate, 88.6% (inactive). Besides, the growth in the test with SK-MEL-5 melanoma is 99.5% (inactive); in the test on UACC-62 melanoma, 108% (inactive); with LOX IMVI melanoma, 98.4% (inactive); with SK-MEL-28 melanoma it was 108% (inactive); in the test on SK-MEL-2 melanoma, 105% (inactive); with SN12C renal it was 99.3% (inactive). In addition, the growth was 86.9% (inactive) with UO-31 renal; 95% (inactive) in the test on TK-10 renal; 104% (inactive) in the test on ACHN renal; 119% (inactive) in the test on CAKI-1 renal; 99.5% (inactive) with A498 renal; 89.1% (inactive) with HL-60(TB) leukemia. Besides, the growth in the test on CCRF-CEM leukemia is 94.3% (inactive).
Consider `C/C(=C(\c1ccc(OCCN2CCOCC2)cc1)c1ccc(OC(=O)Cc2ccccc2)cc1)c1ccc(Cl)cc1`, for which the growth in the test on HCT-15 colon is 91.4% (inactive); in the test with HT29 colon, 77.1% (inactive); in the test with SNB-75 CNS, 95.7% (inactive); in the test on SNB-19 CNS, 96.3% (inactive); with U251 CNS, 99.2% (inactive); with PC-3 prostate, 68.2% (inactive). The growth is 86.6% (inactive) with SK-MEL-5 melanoma; 85.4% (inactive) in the test on UACC-62 melanoma; 98.6% (inactive) with LOX IMVI melanoma; 103% (inactive) in the test with SK-MEL-28 melanoma; 81.5% (inactive) with SK-MEL-2 melanoma; 95.4% (inactive) in the test on EKVX NSCLC. For the same molecule, the growth in the test with SN12C renal was 91.2% (inactive); in the test with UO-31 renal, 85.5% (inactive); in the test with TK-10 renal it was 90.8% (inactive); in the test with ACHN renal, 112% (inactive); with CAKI-1 renal, 78.7% (inactive); with HL-60(TB) leukemia, 82.9% (inactive). Further, in the test on CCRF-CEM leukemia, the growth was 84.9% (inactive).
For the molecule `COc1ccc(N)cc1N`, the growth in the test on HCT-15 colon was 102% (inactive); in the test on HT29 colon, 113% (inactive); in the test on SNB-75 CNS it was 88.7% (inactive); in the test with SNB-19 CNS, 101% (inactive); in the test on U251 CNS it was 106% (inactive); in the test on PC-3 prostate it was 88.2% (inactive). Further, the growth is 105% (inactive) in the test on SK-MEL-5 melanoma; 105% (inactive) in the test with UACC-62 melanoma; 100% (inactive) with LOX IMVI melanoma; 120% (inactive) with SK-MEL-28 melanoma; 107% (inactive) in the test with EKVX NSCLC; 101% (inactive) in the test with SN12C renal. The growth is 70.8% (inactive) in the test on UO-31 renal; 148% (inactive) in the test with TK-10 renal; 101% (inactive) in the test on ACHN renal; 101% (inactive) with CAKI-1 renal; 122% (inactive) in the test on A498 renal; 128% (inactive) with HL-60(TB) leukemia. Besides, the growth in the test on CCRF-CEM leukemia was 111% (inactive).
